Bioassay records deposited in PubChem BioAssay by National Center for Advancing Translational Sciences (NCATS).
Sampled rows, rich in hits. Any-hit rate of the full collection: about 13%.
4MU fluor: compounds fluorescent in 4-MU spectral region. 59,000 compounds, 11% hits. max dye-equivalent concentration, M. compound autofluorescence, 340/450 nm, 4-MU equivalents; stronger effect = higher value; in the data active = max dye-equivalent concentration above about 10 nM; inconclusive = mostly about 1.1 nM to 9.6 nM
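Intrinsic fluorescence at 340/450 nm (ex/em) was read after 15 min at room temperature in pH 8.0, 100 mM Tris. Each compound concentration expressed as 4-MU-equivalent concentration from a six-point 4-MU standard series on each plate.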
A350 fluor: A350 region autofluorescence. Compound autofluorescence, 340/450 nm, Alexa 350 dye-equivalents; stronger effect = higher value. 59,000 compounds, 11% hits. max dye-equivalent concentration, M; in the data active = max dye-equivalent concentration above about 10 nM; inconclusive = mostly about 1.1 nM to 9.6 nM
HSD17B inhib: blocks hydroxysteroid 17-beta dehydrogenase activity; 75,000 compounds, 7.6% hits; Potency, µM (doses to about 57.1 µM), inactives show at the highest dose activity change, negative = inhibition, actives largely listed as inhibitors; AID 893; recombinant HSD17B10, NADH fluorescence kinetic;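 also: the protocol describes HADH2 (HSD17B10) and not the HSD17B4 of the title; potency is read from the fitted curve at half-maximal effect; % is scaled to controls: 0 for no effect and ±100 for the full control effect; nearly all actives have a fitted effect of over 70% in size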
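Activity followed as NADH fluorescence increase (ex 360, em 450 nm) every 30 seconds for 4 min, using final 90 uM beta-hydroxybutyryl CoA and 1 mM NAD+. Recombinant His-tagged enzyme, 20 nM, pH 9.0 Tris buffer, 15 min compound preincubation.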
HADH2 inhib: inhibitors of human HADH2 dehydrogenase. AID 886. 73,000 compounds, 3.4% hits. Potency, µM (series often up to 57.1 µM), for inactives: top-dose activity change, negative = inhibition, hits mostly inhibitors. recombinant HADH2, NADH fluorescence, beta-hydroxybutyryl-CoA; also: potency is read from the fitted curve at half-maximal effect; % is scaled to controls: 0 for no effect and ±100 for the full control effect; nearly all actives have a fitted effect of over 60% in size
Target sequence (Q99714 whole entry, looked up, one chain of several): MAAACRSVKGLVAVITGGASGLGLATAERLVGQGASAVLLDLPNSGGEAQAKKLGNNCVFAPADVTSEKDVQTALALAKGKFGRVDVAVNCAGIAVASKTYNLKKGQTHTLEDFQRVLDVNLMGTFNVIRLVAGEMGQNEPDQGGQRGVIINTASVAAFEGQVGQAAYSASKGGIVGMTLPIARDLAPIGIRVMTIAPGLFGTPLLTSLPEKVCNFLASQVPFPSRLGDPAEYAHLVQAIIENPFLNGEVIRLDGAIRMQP
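Activity measured as NADH fluorescence gain (360/450 nm), taken as the change between first and last reads of a 4-min kinetic run. Conditions: pH 9.0 Tris buffer, 20 nM E. coli-expressed His-tagged enzyme, 1 mM NAD+, 90 uM beta-hydroxybutyryl-CoA; 15-min compound preincubation.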
AID923: qHTS Assay for Allosteric/Competitive Inhibitors of Caspase-1: Spectroscopic Profiling in AFC Spectral Region. compound fluorescence, AFC spectral region (405/520 nm). Potency, µM (highest dose often 57.5 µM), for inactives: at the highest dose fluorescence increase, actives largely listed as activators. 75,000 compounds, 1.1% hits. AID 923, 2007; also: potency is read from the fitted curve at half-maximal effect; 0% is about no effect
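Compound autofluorescence profiled at 405 nm ex/520 nm em during kinetic caspase 1 run (50 nM enzyme, 5 uM Ac-WEHD-AFC, HEPES pH 7.5, 10 mM DTT). Titration up to 57 uM; baseline from regression intercept, normalized to AFC standard curve.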
Active calls of the source: *; [ ] = remark or other dose. Unless noted, calls follow the shape of the dose curve; as a rule, active = well fitted curve in the direction sought with a large enough effect; inconclusive = small, poorly fitted or top-dose-only effect, or another doubt; inactive = no such curve, though single readings can be large; an effect the other way counts as inactive or inconclusive.

C=CCn1c(SCCC(=O)O)nnc1-c1cccs1 was read as 4MU fluor inactive, A350 fluor inactive, HSD17B inhib 25µM*, HADH2 inhib 5% and AID923 -2%.
Screening CS(=O)(=O)N1CCC2(CCCN(C(=O)Nc3cccc(C#N)c3)C2)CC1 returned 4MU fluor inactive, A350 fluor inactive, HSD17B inhib 7%, HADH2 inhib 4% and AID923 5%.
O=C(NCc1nc2ccccc2[nH]1)c1ccc(Cl)c(S(=O)(=O)N2CCCC2)c1 was read as 4MU fluor 1.1e-08M*, A350 fluor 1.3e-08M*, HSD17B inhib -17%, HADH2 inhib 9% and AID923 -2%.
Screening CN(C)c1ccc(-c2ccc3ncnc(-n4ccnc4)c3c2)cc1 returned 4MU fluor inactive, A350 fluor inactive, HSD17B inhib 2%, HADH2 inhib -15% and AID923 12%.
`CCOC(=O)CNC(=O)CSc1ncnc2c1cnn2-c1ccc(OC)cc1` gave 4MU fluor 2.3e-08M*, A350 fluor 2.2e-08M*, HSD17B inhib -3%, HADH2 inhib 17% and AID923 0%.
For Cc1cc(Nc2cccc(F)c2)nc(-c2ccccc2O)n1 the results were 4MU fluor 2.7e-08M*, A350 fluor 3.7e-08M*, HSD17B inhib 32µM*, HADH2 inhib inconclusive and AID923 11%.
`CCN(CC)CCNC(=O)c1c(O)c2cccc3c2n(c1=O)CCC3` gave 4MU fluor inconclusive, A350 fluor inconclusive, HSD17B inhib -11%, HADH2 inhib 4% and AID923 0%.
Screening Clc1ccc(-n2ncc3c(NCc4cccs4)ncnc32)cc1 returned 4MU fluor inactive and A350 fluor inactive.
COc1ccc(NS(=O)(=O)c2ccc3oc4ccccc4c3c2)cn1 was read as 4MU fluor inconclusive, A350 fluor 1.1e-08M*, HSD17B inhib 6%, HADH2 inhib 4% and AID923 -1%.
For CC1CCCCN1c1nnc(NC(=O)Cn2c(=O)oc3ccccc32)s1 (stereo not drawn) the results were HSD17B inhib -2%, HADH2 inhib -5% and AID923 -4%.
`Nc1ccn([C@@H]2CC[C@H](CO)O2)c(=O)n1` gave 4MU fluor inactive, A350 fluor inactive, HSD17B inhib 0%[25.6 µM], HADH2 inhib 2%[25.6 µM] and AID923 3%[25.7 µM].
`CCOC(=O)CSc1ncnc2c1cnn2-c1ccc(C)cc1` gave 4MU fluor inconclusive, A350 fluor inconclusive, HSD17B inhib 25µM*, HADH2 inhib -6% and AID923 0%.
`CCN(CC)S(=O)(=O)c1ccc(Nc2nc3ccccc3n3nnnc23)cc1` gave 4MU fluor 4.1e-08M*, A350 fluor 3.8e-08M*, HSD17B inhib inconclusive, HADH2 inhib -19% and AID923 4%.
N=C1Sc2ccccc2C2=NCCCN12 was read as 4MU fluor inactive, A350 fluor inactive, HSD17B inhib 1.6µM*, HADH2 inhib inconclusive and AID923 -3%.
Screening CC1CC(C)CN(CCCNC(=O)C2CCC(=O)N2C2CCCC2)C1 (stereo not drawn) returned 4MU fluor inactive, A350 fluor inactive, HSD17B inhib 10%, HADH2 inhib 2% and AID923 -1%.
For CC(=O)Oc1ccc2c(c1)CCC1C2CC[C@]2(C)C(OC(C)=O)CCC12 (stereo partly drawn) the results were HSD17B inhib 5% and AID923 1%.
CCCCN(C)C(=O)CCC(=O)Nc1ccc2nc(N3CCOCC3)cc(C)c2c1 was read as 4MU fluor 1.5e-06M*, A350 fluor 1.3e-06M*, HSD17B inhib 25µM*, HADH2 inhib 7.9µM* and AID923 0%.
`Cc1[nH]c(=S)[nH]c(=O)c1Cc1ccccc1` gave 4MU fluor inactive, A350 fluor inactive, HSD17B inhib -11%, HADH2 inhib -23% and AID923 1%.
